The nature of assay [1]: compounds binding Alexa647 anti-His antibody – biochemical, small-molecule microarray, 635 nm fluorescence, artefact control for SMM control protein annotation, primary screen (AID 1128).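 Note: score merges feature fluorescence with signal-to-noise for each printed compound spot.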 The conditions noted are these: higher = more signal.
In assay [2] the test system is Human papillomavirus type 1a E7 protein (residues 1-88). Kind of assay: HPV1a E7 small-molecule binders, primary screen, biochemical, small-molecule microarray, residues 1-88, 635 nm (AID 1129). Conditions: small-molecule microarray binding, fluorescence 635 nm; higher = more signal.
The target of assay [3] is Focal adhesion kinase 1 (Homo sapiens) (UniProt Q05397). Put plainly: PTK2 protein binding on printed compound slides – biochemical, small-molecule microarray, 635/667 nm fluorescence, BSA, DTT, primary screen (AID 1130).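 Note: composite of spot emission at 667 nm and signal to noise over triplicate slides.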 Conditions: 635 nm fluorescence, higher = more signal.
Sequence of Focal adhesion kinase 1 (Homo sapiens) (Q05397 whole entry, looked up): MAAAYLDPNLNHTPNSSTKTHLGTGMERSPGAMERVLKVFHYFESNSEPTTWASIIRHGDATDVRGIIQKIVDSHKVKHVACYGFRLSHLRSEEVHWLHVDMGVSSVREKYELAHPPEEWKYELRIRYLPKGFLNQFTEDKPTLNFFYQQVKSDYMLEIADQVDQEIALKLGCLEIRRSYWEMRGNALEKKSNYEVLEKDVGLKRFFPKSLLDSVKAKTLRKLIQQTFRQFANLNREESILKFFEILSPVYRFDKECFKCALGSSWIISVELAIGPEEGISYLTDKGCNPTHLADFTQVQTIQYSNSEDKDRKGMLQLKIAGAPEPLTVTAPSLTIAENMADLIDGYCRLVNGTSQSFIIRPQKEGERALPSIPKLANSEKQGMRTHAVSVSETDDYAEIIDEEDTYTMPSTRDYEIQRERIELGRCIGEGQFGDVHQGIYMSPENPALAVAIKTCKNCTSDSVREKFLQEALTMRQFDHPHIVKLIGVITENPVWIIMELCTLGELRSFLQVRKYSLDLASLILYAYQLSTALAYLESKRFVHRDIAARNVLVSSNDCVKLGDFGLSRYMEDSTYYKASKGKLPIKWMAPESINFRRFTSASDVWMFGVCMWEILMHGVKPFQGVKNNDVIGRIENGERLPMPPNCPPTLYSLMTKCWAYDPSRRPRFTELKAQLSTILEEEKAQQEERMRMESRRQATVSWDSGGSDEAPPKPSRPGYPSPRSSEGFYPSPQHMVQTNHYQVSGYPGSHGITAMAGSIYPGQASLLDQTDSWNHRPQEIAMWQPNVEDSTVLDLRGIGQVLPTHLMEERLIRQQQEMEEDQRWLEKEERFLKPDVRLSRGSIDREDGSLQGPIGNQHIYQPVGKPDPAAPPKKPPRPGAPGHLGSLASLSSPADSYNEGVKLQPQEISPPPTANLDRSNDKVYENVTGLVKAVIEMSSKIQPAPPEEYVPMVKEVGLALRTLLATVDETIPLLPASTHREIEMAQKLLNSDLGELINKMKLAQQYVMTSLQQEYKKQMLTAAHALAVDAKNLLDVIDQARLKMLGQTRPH
The test system of assay [4] is Fibrinogen (Alexa647-labelled). Put plainly: Alexa647-fibrinogen binding to printed small molecules – biochemical, small-molecule microarray, 635/667 nm fluorescence, artefact control for SMM control-protein annotation, profiling panel (AID 1131).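 Note: z-score merges 667 nm fluorescence with per-spot signal-to-noise over triplicate slides.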 Conditions: fibrinogen-A647 binding fluorescence, higher = more signal.
Assay [5] has as its target Follistatin (Homo sapiens) (UniProt P19883). Put plainly: FST protein binding to printed compounds – biochemical, small-molecule microarray, 635/667 nm fluorescence, primary screen (AID 1132). The conditions noted are these: 635 nm fluorescence, higher = more signal.
Assay [6] addresses Fibroblast growth factor 2 (Homo sapiens) (UniProt P09038). Put plainly: basic fibroblast growth factor binding to printed compounds – biochemical, small-molecule microarray, 635/667 nm fluorescence, primary screen (AID 1133). Conditions: FGF2, fluorescence 635/667, higher = more signal.
Assay [7] can be described thus: JC-1 mitochondrial potential readout, lung cancer cells – cell-based, A549, JC-1 fluorescence, basal, 24 h, 100 nL, profiling panel (AID 1138).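 Note: A549 lung adenocarcinoma cells under basal conditions with no added stimulus; test concentration not given here.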 Conditions: higher = more signal.
For a further assay, the system named is Lefty1. Put plainly: Lefty1 protein binding to printed compounds – biochemical, small-molecule microarray, 635/667 nm fluorescence, primary screen (AID 1139). The conditions noted are these: fluorescence 635/667, higher = more signal.
The subject of assay [8] is wheat germ agglutinin (Triticum aestivum), Alexa647-labelled. Put plainly: Alexa647-WGA lectin binding to printed small molecules – biochemical, small-molecule microarray, 635/667 nm fluorescence, artefact control for SMM control-protein annotation, profiling panel (AID 1140).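 Note: score merges 667 nm feature emission with signal to noise over triplicate slides.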 Conditions: WGA-A647 binding, 635 nm fluorescence, higher = more signal.
Assay [9] deals with Luciferin 4-monooxygenase (Photinus pyralis) (UniProt P08659). Kind of assay: inhibition of purified Photinus pyralis luciferase – biochemical, luminescence, purified enzyme, 2006 set, primary screen (AID 1141).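 Note: cell-free assay with purified firefly luciferase at 100 ng per well in PBS; test concentration not given here.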 Conditions: purified firefly luciferase, SteadyGlo luminescence, 30 min; higher = more signal, called active from +8 up or from −8 down.
Sequence of Luciferin 4-monooxygenase (Photinus pyralis) (P08659 whole entry, looked up): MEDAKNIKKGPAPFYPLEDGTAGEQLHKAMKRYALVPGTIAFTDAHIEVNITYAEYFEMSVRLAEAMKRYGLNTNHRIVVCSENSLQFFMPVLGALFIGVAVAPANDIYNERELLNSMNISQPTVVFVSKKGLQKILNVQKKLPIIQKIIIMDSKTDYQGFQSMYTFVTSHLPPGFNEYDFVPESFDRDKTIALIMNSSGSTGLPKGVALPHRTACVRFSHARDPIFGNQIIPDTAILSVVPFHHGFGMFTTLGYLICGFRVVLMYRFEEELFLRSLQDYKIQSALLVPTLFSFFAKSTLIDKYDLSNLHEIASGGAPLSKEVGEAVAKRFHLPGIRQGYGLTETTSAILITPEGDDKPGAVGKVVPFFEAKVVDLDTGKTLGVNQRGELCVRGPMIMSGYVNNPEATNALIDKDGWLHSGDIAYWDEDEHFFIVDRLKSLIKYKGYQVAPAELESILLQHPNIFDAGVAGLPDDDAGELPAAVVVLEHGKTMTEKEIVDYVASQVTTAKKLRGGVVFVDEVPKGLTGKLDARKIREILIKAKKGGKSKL
Assay [10] deals with Wnt5a (protein binding on small-molecule microarray). Kind of assay: small molecules binding Wnt5a protein – biophysical, small-molecule microarray, 635/667 nm fluorescence, primary screen (AID 1142).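 Note: fluorescence read at 667 nm with signal to noise per printed feature.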 The conditions noted are these: 635 nm fluorescence, higher = more signal.
Assay [11] is described as follows: ATP-based viability of Huh7 replicon cells – cell-based, CellTiter-Glo luminescence, basal, 48 h, cytotoxicity control for HCV replication inhibitor project, primary screen (AID 1143).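 Note: Huh7 hepatoma cells carrying a hepatitis C replication reporter with no stimulus; test concentration not given here.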 Conditions: higher = more signal, called active from +8 up or from −8 down. Background: A replicon is a self-replicating genome or part of one, used to study replication in cells.
A short description of assay [12]: Pseudomonas biofilm growth suppression – PAO1 strain, BacTiter-Glo luminescence, LB-PBS, primary screen (AID 1144). Conditions: P. aeruginosa PAO1 biofilm, 12 h, higher = more signal.
Assay [13] in a line: basal CRE-LacZ reporter activity in PC12 – cell-based, unstimulated, primary screen (AID 1145). Conditions: no forskolin, luminescence, 4.5 h, higher = more signal, called active from +8 up or from −8 down.
Assay [14] can be described thus: forskolin-driven CRE-LacZ activity in PC12 – cell-based, CRE-LacZ reporter, forskolin-stimulated, primary screen (AID 1146).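 Note: PC12 cells with 6xCRE LacZ reporter stimulated by forskolin 10 µM; beta-galactosidase reporter signal reflecting CREB driven transcription.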 Conditions: luminescence, 4.5 h, higher = more signal, called active from +8 up or from −8 down.
The target in assay [15] is Streptavidin (Streptomyces avidinii) (UniProt P22629). Kind of assay: compounds binding control protein streptavidin – biophysical, small-molecule microarray, 635/667 nm fluorescence, artefact control for SMM compound annotation, primary screen (AID 1147).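 Note: signal reflects streptavidin binding to arrayed compounds as a control protein.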 Conditions: higher = more signal.
Sequence of Streptavidin (Streptomyces avidinii) (P22629 whole entry, looked up): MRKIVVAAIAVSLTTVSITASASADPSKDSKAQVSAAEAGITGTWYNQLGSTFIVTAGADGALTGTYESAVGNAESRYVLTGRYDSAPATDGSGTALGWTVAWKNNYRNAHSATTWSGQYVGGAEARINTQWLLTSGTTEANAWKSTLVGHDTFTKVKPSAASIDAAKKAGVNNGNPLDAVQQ
The nature of assay [16]: probe aInhba binding on compound microarray – biochemical, small-molecule microarray, 635/667 nm fluorescence, primary screen (AID 1148).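 Note: score merges 667nm spot fluorescence with signal-to-noise for antibody binding to printed compounds.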 Conditions: higher = more signal.
Assay [17] concerns the target Torsin-1A (Homo sapiens) (UniProt O14656). Put plainly: TOR1A wild-type binding on microarray – cell lysate, small-molecule microarray, lysate, 635/667 nm, primary screen (AID 1149). Conditions: COS7 hTOR1A-WT lysate, 635 nm fluorescence, higher = more signal.
For assay [18] the target is unchanged. Put plainly: torsin A mutant lysate binding on microarrays – cell lysate, small-molecule microarray, COS7 lysate, 635/667 nm fluorescence, primary screen (AID 1150).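 Note: score pools 667 nm emission and signal to noise measuring lysate protein binding.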 Conditions: COS7 hTOR1A mutant lysate, 635 nm fluorescence, higher = more signal.
Assay [19] deals with Sonic hedgehog protein (Shh). Put plainly: Sonic hedgehog microarray binding compounds – biochemical, small-molecule microarray, 635/667 nm fluorescence, primary screen (AID 1151).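 Note: Shh protein binding to compounds spotted on small-molecule microarray slides; score combines spot fluorescence intensity with signal-to-noise across triplicate slides.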 The conditions noted are these: 635 nm fluorescence, higher = more signal.

Each structure is given as a SMILES string. Activity calls are given as the source filed them. Unless noted, the rule behind the calls is not given here.

Sequence of Fibroblast growth factor 2 (Homo sapiens) (P09038 whole entry, looked up): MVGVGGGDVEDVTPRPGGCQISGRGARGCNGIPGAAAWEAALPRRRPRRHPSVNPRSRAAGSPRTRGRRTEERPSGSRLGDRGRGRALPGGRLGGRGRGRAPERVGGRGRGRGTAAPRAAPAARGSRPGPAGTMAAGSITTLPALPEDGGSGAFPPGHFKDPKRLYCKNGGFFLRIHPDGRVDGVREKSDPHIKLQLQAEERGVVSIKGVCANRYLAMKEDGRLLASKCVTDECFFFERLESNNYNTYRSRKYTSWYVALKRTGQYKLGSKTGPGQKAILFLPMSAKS
Sequence of Follistatin (Homo sapiens) (P19883 whole entry, looked up): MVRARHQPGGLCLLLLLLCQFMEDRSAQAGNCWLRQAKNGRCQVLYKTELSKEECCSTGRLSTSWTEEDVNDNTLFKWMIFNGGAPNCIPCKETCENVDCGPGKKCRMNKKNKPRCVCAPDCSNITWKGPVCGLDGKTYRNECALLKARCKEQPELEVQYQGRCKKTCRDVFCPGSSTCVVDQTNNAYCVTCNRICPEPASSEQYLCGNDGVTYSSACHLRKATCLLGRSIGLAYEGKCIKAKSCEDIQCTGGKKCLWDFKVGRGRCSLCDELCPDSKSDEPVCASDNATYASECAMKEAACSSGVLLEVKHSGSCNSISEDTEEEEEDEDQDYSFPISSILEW
Sequence of Torsin-1A (Homo sapiens) (O14656 whole entry, looked up): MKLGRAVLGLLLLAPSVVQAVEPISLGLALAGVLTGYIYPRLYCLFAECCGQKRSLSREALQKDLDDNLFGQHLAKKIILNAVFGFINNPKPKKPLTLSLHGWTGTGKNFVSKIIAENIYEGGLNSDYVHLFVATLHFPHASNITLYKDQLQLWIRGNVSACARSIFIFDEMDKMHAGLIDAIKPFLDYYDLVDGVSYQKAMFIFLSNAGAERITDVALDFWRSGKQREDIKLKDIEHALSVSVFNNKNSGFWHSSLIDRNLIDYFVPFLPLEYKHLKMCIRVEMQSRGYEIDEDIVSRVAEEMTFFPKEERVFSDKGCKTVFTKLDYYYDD

In the case of `O=C1[C@H]2[C@H]3[C@H](O)[C@H](O)CC(=NOCc4ccccc4)[C@H]3CC[C@H]2C(=O)N1Cc1ccc2c(c1)OCO2`, the composite z-score in assay [1] is -0.169; in assay [2], 0.186; in [3], -0.175; in [4], 0.632; in assay [5], 0.214; in [6], 0.533. Further, the composite z-score in the assay on Lefty1 was 0.397; in assay [8], 0.492; in assay [10], -0.0988; in [15], 0.484; in assay [16], -0.15; with Torsin-1A (Homo sapiens) [17] it was 0.0874. Besides, the composite z-score with Torsin-1A (Homo sapiens) [18] is 0.172; in assay [19], 0.394. The z-score was -0.626 in [7]; 1.23 (inactive) in assay [9]; -1.96 (inactive) in [11]; 1.66 (inactive) in [12]; -0.203 (inactive) in assay [13]; -0.915 (inactive) in [14].
For `COc1cccc([C@H]2Oc3ccc(OC)cc3C(=NOC(C)CN3CCCCc4nc(C)c(C)cc43)[C@@H]2O)c1` (stereo not given in full), the composite z-score in [1] is 1.95; in assay [2], 0.195; in assay [3] it was -0.251; in [4], 0.755; in [5], 0.241; in assay [6], 0.414. The composite z-score was 0.341 in the assay on Lefty1; 0.698 in assay [8]; 0.292 in [10]; -0.519 in assay [15]; -0.024 in assay [16]; 0.242 with Torsin-1A (Homo sapiens) [17]. Also, the composite z-score with Torsin-1A (Homo sapiens) [18] is -0.14; in assay [19], 0.291. The z-score in assay [7] was -0.349; in assay [9] it was -0.404 (inactive); in assay [11], -1.77 (inactive); in assay [12] it was 0.979 (inactive); in assay [13], 5.7 (inactive); in [14], 0.323 (inactive).
Take `CCN1C(=O)[C@H]2[C@H]3[C@H](O)[C@H](O)CC(=O)[C@@H]3CC[C@H]2C1=O`: the composite z-score in [1] was 0.562; in assay [2], 0.899; in assay [3], -0.049; in [4], 0.583; in assay [5], 0.468; in assay [6] it was 0.226. In addition, the composite z-score with Lefty1 was 0.547; in assay [8], 0.187; in assay [10] it was 0.0774; in assay [15], 0.253; in assay [16], -0.0719; with Torsin-1A (Homo sapiens) [17], -0.109. Besides, the figures for the composite z-score (in the assay with Torsin-1A (Homo sapiens) [18]; in assay [19]) were 0.344 and 0.694, respectively. The z-score is 1.39 in assay [7]; -0.497 (inactive) in assay [9]; 0.213 (inactive) in assay [11]; -0.402 (inactive) in [12]; -0.293 (inactive) in assay [13]; -0.69 (inactive) in [14].
With `O=C1C2=CC[C@H]3C(=O)N(c4cccc(Oc5ccccc5)c4)C(=O)[C@H]3[C@H]2[C@H](O)[C@@H]2O[C@H]12`, the composite z-score is 0.703 in assay [1]; 0.185 in [2]; -0.0765 in [3]; -0.156 in [4]; 0.916 in assay [5]; 0.425 in [6]. Besides, the composite z-score in the assay with Lefty1 was 0.755; in assay [8], 0.0467; in assay [10], 0.0049; in [15], 0.284; in [16], -0.239; with Torsin-1A (Homo sapiens) [17], 0.181. Moreover, the values for the composite z-score (with Torsin-1A (Homo sapiens) [18]; in assay [19]) were -0.111 and 0.264, respectively. Besides, the z-score in assay [7] is -0.633; in [9], -1.27 (inactive); in assay [11], -6.01 (inactive); in assay [12], 0.478 (inactive); in assay [13], 0.699 (inactive); in [14], 19.7 (active).
Consider `O=c1n(Cc2cc3c(cc2Cl)OCO3)c(=O)n2n1CC[C@@H]1C(=NOC[C@@H](O)COCc3ccco3)[C@H]3O[C@H]3[C@@H](O)[C@@H]12`, for which the composite z-score is 0.0465 in [1]; 0.642 in assay [2]; -0.0676 in [3]; 0.354 in assay [4]; 0.568 in assay [5]; 0.546 in [6]. The composite z-score in the assay with Lefty1 came to 0.414; in [8], 0.004; in assay [10] it was 0.127; in [15], 1.02; in [16], 0.0084; with Torsin-1A (Homo sapiens) [17], 0.365. Further, the values for the composite z-score (in the assay with Torsin-1A (Homo sapiens) [18]; in assay [19]) were 0.156 and 0.344, respectively. Also, the z-score is -0.15 in assay [7]; -0.357 (inactive) in assay [9]; 0.376 (inactive) in assay [11]; -1.11 (inactive) in assay [12]; 0.975 (inactive) in [13]; 0.819 (inactive) in assay [14].
Regarding `CO[C@H]1COC(=O)CC=C[C@H](C)COC(=O)[C@@H](C)NC(=O)CC=C[C@@H]1C`, the composite z-score in assay [1] is 2.07; in [2], -0.696; in assay [3], -0.775; in assay [4], -1.32; in assay [5], 1.29; in assay [6] it was 0.654. Moreover, the composite z-score was 1.72 with Lefty1; -0.52 in assay [8]; 0.042 in assay [10]; 0.0677 in [15]; -0.25 in [16]; 2.78 with Torsin-1A (Homo sapiens) [17]. Besides, the composite z-score in the assay with Torsin-1A (Homo sapiens) [18] worked out at 2.8; in [19], 2.08. Moreover, the z-score in assay [7] was -1.61; in assay [9], 0.917 (inactive); in assay [11] it was -2.06 (inactive); in assay [12], -1.59 (inactive); in [13], -0.31 (inactive); in [14], -0.0543 (inactive).

Values taken from PubChem BioAssay.
